Results as given in PubChem BioAssay (NCATS).
Results filed as inconclusive are left out. A call without a number means that no potency is given here. The source made the active and inactive calls. The call rests on the fitted dose curve; in most records, active means well fitted curve in the direction sought with a large enough effect; inconclusive means small, poorly fitted or top-dose-only effect, or another doubt; inactive means no such curve, though single readings can be large; an effect the other way counts as inactive or inconclusive.

Experiments:
[1] = target: Cytochrome P450 3A4 (Homo sapiens) (UniProt P08684); test: qHTS Assay for Inhibitors and Substrates of Cytochrome P450 3A4 (AID 884); settings: recombinant CYP3A4, Luciferin-PPXE luminescence; series mostly up to 57.1 µM; further: nearly all actives have a fitted effect of over 50% in size; further: potency means the concentration at half of the fitted maximal effect
Cytochrome P450 3A4 (Homo sapiens), sequence (P08684 whole entry, looked up): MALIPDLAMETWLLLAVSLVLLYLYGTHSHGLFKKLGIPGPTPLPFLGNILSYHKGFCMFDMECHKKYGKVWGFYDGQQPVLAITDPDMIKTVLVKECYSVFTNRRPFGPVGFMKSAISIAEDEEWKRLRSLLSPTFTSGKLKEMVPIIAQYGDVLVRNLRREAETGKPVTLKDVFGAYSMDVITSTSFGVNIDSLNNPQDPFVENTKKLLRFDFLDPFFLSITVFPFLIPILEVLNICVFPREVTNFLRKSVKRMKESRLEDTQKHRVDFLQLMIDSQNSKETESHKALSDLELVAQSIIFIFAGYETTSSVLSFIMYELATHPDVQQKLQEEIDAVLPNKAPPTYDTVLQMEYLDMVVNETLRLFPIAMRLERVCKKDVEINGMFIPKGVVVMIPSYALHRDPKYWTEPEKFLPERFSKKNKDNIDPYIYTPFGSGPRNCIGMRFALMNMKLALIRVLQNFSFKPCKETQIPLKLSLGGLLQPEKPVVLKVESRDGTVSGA
Procedure, shortened: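 Luminescent readout of luciferin produced by CYP3A4 (20 nM) dealkylation of Luciferin-PPXE, 25 uM (its KM). NADPH-driven reaction ran 60 min at RT after 10 min compound preincubation; data scaled to 57 uM ketoconazole as 100% inhibition.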

[2] = Confirmation and Secondary Assay for Modulators of Hemoglobin Beta Chain Splicing at IVS2 654 locus (AID 910); settings: HeLa EGFP-654 splicing reporter, GFP fluorescence, 48 h; series mostly up to 46.1 µM;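 further: HeLa cells stably carrying EGFP split by mutant beta-globin IVS2-654 intron; per-well total GFP intensity by laser scanning cytometry after 2-day treatment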
Procedure, shortened: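 Readout: per-well total peak green fluorescence (488 nm ex, 500–520 nm em) from objects 5–250 µm, reflecting correct splicing of an EGFP-654 reporter. Compounds were applied for 2 days at 37 °C to overnight-plated HeLa EGFP-654 cells; controls were DMSO and 500 nM IVS2-654 PNA.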

[3] = Confirmation and Secondary Assay for Modulators of Hemoglobin Beta Chain Splicing at IVS2 705 locus (AID 930); settings: HeLa EGFP-705 splicing reporter, GFP fluorescence, 48 h; series mostly up to 46.1 µM;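 further: HeLa cells stably expressing the EGFP-705 splicing reporter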
Procedure, shortened: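 Restored EGFP fluorescence after 2-day compound exposure reports splicing correction in IVS2-705 EGFP reporter HeLa cells; positive control was 500 nM splice-blocking PNA oligo. Signal measured as well total peak GFP intensity (488 nm excitation).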

[4] = target: Ubiquitin carboxyl-terminal hydrolase 1 (Homo sapiens) (UniProt O94782); test: Inhibitors of USP1/UAF1: Pilot qHTS (AID 504865); settings: purified USP1/UAF1, Ub-rhodamine cleavage fluorescence; series mostly up to 114 µM;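 further: rhodamine fluorescence freed from ubiquitin-rhodamine substrate followed over time; top concentration of the series differs between compounds; nearly all actives have a fitted effect of over 35% in size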
Ubiquitin carboxyl-terminal hydrolase 1 (Homo sapiens), sequence (O94782 whole entry, looked up): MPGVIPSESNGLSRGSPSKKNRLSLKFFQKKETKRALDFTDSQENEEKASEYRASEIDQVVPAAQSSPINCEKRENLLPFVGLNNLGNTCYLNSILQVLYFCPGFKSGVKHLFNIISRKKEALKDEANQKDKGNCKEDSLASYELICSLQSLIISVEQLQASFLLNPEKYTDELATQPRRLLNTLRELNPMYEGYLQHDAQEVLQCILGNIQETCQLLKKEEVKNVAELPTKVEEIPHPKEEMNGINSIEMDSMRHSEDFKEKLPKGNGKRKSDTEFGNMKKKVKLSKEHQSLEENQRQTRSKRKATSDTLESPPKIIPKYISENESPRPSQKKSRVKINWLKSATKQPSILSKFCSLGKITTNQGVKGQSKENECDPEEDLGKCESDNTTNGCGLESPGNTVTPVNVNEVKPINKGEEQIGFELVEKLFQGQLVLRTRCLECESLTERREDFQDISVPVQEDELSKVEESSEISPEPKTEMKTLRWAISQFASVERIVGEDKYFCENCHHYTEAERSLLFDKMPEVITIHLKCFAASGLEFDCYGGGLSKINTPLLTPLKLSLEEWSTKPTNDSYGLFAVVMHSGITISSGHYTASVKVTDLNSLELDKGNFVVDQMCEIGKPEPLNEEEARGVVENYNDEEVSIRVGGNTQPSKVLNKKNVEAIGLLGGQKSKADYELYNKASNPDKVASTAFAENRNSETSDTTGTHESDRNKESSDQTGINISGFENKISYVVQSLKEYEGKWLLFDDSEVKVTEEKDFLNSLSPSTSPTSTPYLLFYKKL
Procedure, shortened: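 Deubiquitinase activity followed as kinetic rhodamine fluorescence release from 150 nM Ub-Rho. 1 nM USP1/UAF1 with compound, after 15 min room-temperature preincubation, in HEPES pH 7.8 buffer containing TCEP, EDTA, BSA and Tween-20.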

[5] = target: Cytochrome P450 3A4 (Homo sapiens) (UniProt P08684); test: qHTS Assay for Activators of Cytochrome P450 3A4 (AID 885); settings: recombinant CYP3A4, Luciferin-PPXE luminescence, 60 min; series mostly up to 57.1 µM; further: nearly all actives have a fitted effect of over 65% in size
Procedure, shortened: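 Luminescent readout of luciferin formed from 25 uM Luciferin-PPXE (KM level) by 20 nM CYP3A4 in 200 mM KPO4, with 60 min NADPH-driven reaction at room temperature after 10 min compound exposure. Ketoconazole (57 uM) defined 100% inhibition.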

Q: With CC(=O)OC1CC[C@@]2(C)C3CC[C@@]4(C)C(CC5O[C@@]6(CCC(C)CO6)C(C)C54)C3CC[C@@H]2C1 (some centres undefined) as the compound, how does the Potency [1] read?
A: inactive

Q: What about the outcome [2] of the same compound?
A: inactive

Q: And the outcome [3]?
A: inactive

Q: What about the Potency [4] of the same compound?
A: inactive

Q: With O[N+]1=CC=CCC1=S.On1ccccc1=S.[Zn] as the compound, how does the Potency [1] read?
A: inactive

Q: What about the outcome [2] of the same compound?
A: inactive

Q: And the outcome [3]?
A: inactive

Q: And the Potency [4]?
A: inactive

Q: With COC(=O)CC1[C@@]2(C)C[C@@]34OC5(C)OC6(CC[C@@]7(C)C(c8ccoc8)OC(=O)C(C(C)=O)C7[C@]6(O5)C(O)[C@@]3(O)C2O)[C@]14C (some centres undefined) as the compound, how does the Potency [5] read?
A: inactive

Q: What about the outcome [2] of the same compound?
A: inactive

Q: What about the outcome [3] of the same compound?
A: inactive

Q: What about the Potency [4] of the same compound?
A: inactive

Q: For NC1C(O)OC(CO)[C@@H](O)[C@@H]1O[C@H]1O[C@@H](C(=O)O)C(O)C(O)C1O (some centres undefined), which Potency [1] is on record?
A: inactive

Q: And the outcome [2]?
A: inactive

Q: And the outcome [3]?
A: inactive

Q: What about the Potency [4] of the same compound?
A: inactive

Q: For COC(=O)C1OC(=O)C2OC23[C@]2(C)C(OC(C)=O)CC4C(C)(C)C(=O)CC[C@]4(C)C2CC[C@@]13C (some centres undefined), which Potency [1] is on record?
A: inactive

Q: And the outcome [2]?
A: inactive

Q: And the outcome [3]?
A: inactive

Q: What about the Potency [4] of the same compound?
A: inactive

Q: What does the source list for C[C@@]12CCC(OC(=O)c3ccccc3)CC1CCc1ccccc12 (some centres undefined)?
A: Potency [1]: inactive; outcome [2]: inactive; outcome [3]: inactive; Potency [4]: inactive

Q: For CS(C)(=O)=O, which Potency [5] is on record?
A: inactive

Q: And the outcome [2]?
A: inactive

Q: And the outcome [3]?
A: inactive

Q: And the Potency [4]?
A: inactive

Q: For COc1ccc(C2COc3c(ccc(O)c3OC)C2)c(OC)c1O (centres undefined), which Potency [5] is on record?
A: inactive

Q: What about the outcome [2] of the same compound?
A: inactive

Q: What about the outcome [3] of the same compound?
A: inactive

Q: And the Potency [4]?
A: inactive

Q: Which Potency [1] does the source give for C=C1C(=O)OC2C[C@@]3(C)CCCC(C)C3=CC12 (some centres undefined) here?
A: 7.94 µM (active)

Q: What about the outcome [2] of the same compound?
A: inactive

Q: And the outcome [3]?
A: inactive

Q: What about the Potency [4] of the same compound?
A: inactive

Q: Which Potency [1] does the source give for COc1cc(C(C)=O)cc(OC)c1O here?
A: inactive

Q: What about the outcome [2] of the same compound?
A: inactive

Q: And the outcome [3]?
A: inactive

Q: And the Potency [4]?
A: inactive

Q: Which Potency [5] does the source give for COc1ccc(-c2coc3cc(OC)cc(OC)c3c2=O)cc1 here?
A: inactive

Q: What about the outcome [2] of the same compound?
A: inactive

Q: What about the outcome [3] of the same compound?
A: inactive

Q: And the Potency [4]?
A: inactive
